The text below walks through data of PubChem BioAssay AID652029 (The Scripps Research Institute Molecular Screening Center, 2013).

The list shows a part of the results. A number with no mark means an inactive call. Active and inactive are the calls of the source.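 How the source made its calls: active means inhibition of LYPLA2 enzyme probe labeling above about 50% (limit read from the data); inactive means inhibition below that limit.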

The inhibition is the drop in the measured response relative to a control, in per cent.

Chain of Acyl-protein thioesterase 2 (Homo sapiens) (O95372 whole entry, looked up): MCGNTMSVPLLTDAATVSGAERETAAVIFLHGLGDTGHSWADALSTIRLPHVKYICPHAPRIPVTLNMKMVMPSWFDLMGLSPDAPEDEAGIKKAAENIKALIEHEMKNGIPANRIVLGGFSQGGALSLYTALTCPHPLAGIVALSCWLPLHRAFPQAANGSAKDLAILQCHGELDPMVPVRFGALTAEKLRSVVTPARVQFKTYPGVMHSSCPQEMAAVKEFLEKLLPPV

This assay addresses Acyl-protein thioesterase 2 (Homo sapiens) (UniProt O95372). Nature of the assay: LYPLA2 inhibitors in proteome, late-stage follow-up, gel-based competitive ABPP, fluorescence, assay provider (AID 652029).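 Further: loss of FP-Rh probe labeling of the LYPLA2 gel band measured as band density; 0% = DMSO only control band and 100% = blank gel background.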 The settings on record: rhLYPLA2 in mouse brain proteome, gel ABPP FP-Rh; at 20 µM; stronger effect = higher value.
In the case of `CCC(=O)c1ccc(OCC(O)CN2CCN(c3cccc(C(F)(F)F)c3)CC2)cc1` (stereo not given), the inhibition was 18%.

Turning to `O=C1C2CCCN2C(=O)N1CCCCN1CCN(c2cccc(C(F)(F)F)c2)CC1` (stereo not given), the inhibition is 44%.

Take `O=C(CCCN1C(=O)c2cccc3cccc(c23)C1=O)N1CCN(Cc2ccc3c(c2)OCO3)CC1`: the inhibition was 25%.

Turning to `CC(=O)c1ccc(N2CCN(C(=O)C3CCN(S(=O)(=O)c4ccc5c(c4)CC(C)N5C(=O)C4CC4)CC3)CC2)cc1` (stereo not given), the inhibition was 70% (active).

For `COc1ccc(N2CCN(C(=O)c3ccc(N4CCCCS4(=O)=O)cc3)CC2)cc1`, the inhibition is 49%.
